# Values without a mark were called inactive. Results filed as inconclusive are left out. Active and inactive are the calls of the source. Unless noted, calls come from the whole dose curve; as a rule, active = well fitted curve in either direction with a large enough effect (not every such curve was filed as active); inconclusive = small, poorly fitted or top-dose-only effect, or another doubt; inactive = flat fitted curve, though single readings scatter.
# Columns and labels:
# [1] = AP1 Signaling Pathway (AID 357); conditions: ME-180 AP-1-bla reporter, EGF-induced, beta-lactamase ratio, 5 h; at 17.2 µM (top of the series) unless noted;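 note: ME-180 reporter cells stimulated with EGF at its EC50 level; % is set by controls: 0 for no effect and ±100 for the full control effect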
# In short: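 A ratiometric CCF4 readout (405 nm excitation; 460 and 530 nm emission) quantified AP-1-driven beta-lactamase in ME-180 cells after 5 h with compound and EC50 EGF; AC50 values were derived for activators and inhibitors.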
# [2] = Stat Signaling Pathway (AID 446); conditions: ME-180 SIE beta-lactamase reporter, IL-6 stimulated, 5 h; at 17.2 µM (top of the series) unless noted;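 note: ME-180 cervical cancer cells given 40 pM IL-6 alongside compound; SIE-controlled beta-lactamase reporter measured as 460/530 nm FRET emission ratio; % is set by controls: 0 for no effect and ±100 for the full control effect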
# In short: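 FRET read-out (405 nm excitation, 460/530 nm emission) of a beta-lactamase reporter under a STAT-inducible element in ME-180 cervical carcinoma cells. Cells with compound receive 40 pM IL-6 for 5 h. Values are normalised to AC90 stimulation and AC90 JAK-inhibitor controls.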
# [3] = biological target: Glucocorticoid receptor (Homo sapiens) (UniProt P04150); experiment: GR-GFP Redistribution (AID 450;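 active = compounds whose dose series gives a full or clear partial fitted curve of increased nuclear translocation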; note: potency is the fitted concentration of half-maximal effect)
# [4] = qHTS Assay for Identification of Small Molecule Agonists for Hypoxia Response Element Signaling Pathway (AID 914; active = well fitted activation curve with a large enough effect in the signal ratio, with a control signal flat, not every such curve was filed as active; the % refers to the signal ratio; note: potency is the fitted concentration of half-maximal effect; for activation: % of control where 0% means no effect); conditions: ME-180 (cervical carcinoma) HRE-bla reporter, beta-lactamase ratio, CoCl2, 17 h; activation: active compounds read high
# In short: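 Compounds in a titration series were added to ME-180 reporter cells alongside an EC50 level of CoCl2. After 17 hours, beta-lactamase activity was read as the 460nm/530nm emission ratio of CCF4, giving AC50 values.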
# [5] = biological target: Tyrosyl-DNA phosphodiesterase 1 (Homo sapiens) (UniProt Q9NUW8); experiment: Confirmation Assay for Inhibitors of Tyrosyl-DNA Phosphodiesterase (TDP1) (AID 489007; active = well fitted curve in the direction sought with a large enough effect; an effect the other way counts as inactive or inconclusive; note: potency is the fitted concentration of half-maximal effect; nearly all actives have a fitted effect of over 40% in size); conditions: recombinant human TDP1 enzymatic activity, dose-response
# In short: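 AlphaScreen assay of tyrosine-FITC cleavage from a biotinylated DNA substrate (15 nM) by E. coli-expressed human Tdp1 (1 nM). Sequence: compound preincubation 15 min, reaction 5 min, bead detection 10 min, all at room temperature. No-enzyme wells give maximum signal.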
# [6] = biological target: Tumor susceptibility gene 101 protein (Homo sapiens) (UniProt Q99816); experiment: qHTS Assay for Iinhibitors of HIV-1 Budding by Blocking the Interaction of PTAP/TSG101: Hit Validation (AID 651600; active = well fitted curve in the direction sought with a large enough effect; an effect the other way counts as inactive or inconclusive; note: potency is the fitted concentration of half-maximal effect; nearly all actives have a fitted effect of over 70% in size)
# In short: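 Compounds are added to the Tsg101 binding domain (10 uM final) in pH 7.5 HEPES buffer. FITC-PTAP peptide follows at 50 nM final. After 20 min at r.t., polarized FITC emission is measured.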
# [7] = qHTS for Inhibitors of the vitamin D receptor (VDR): Hit Validation using a Texas Red Assay (AID 602201; active = well fitted curve in the direction sought with a large enough effect; an effect the other way counts as inactive or inconclusive; note: potency is the fitted concentration of half-maximal effect); conditions: VDR coregulator binding, Texas Red fluorescence polarization; agonist-bound VDR ligand-binding domain
# In short: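 After a 2-hour room-temperature incubation, polarization of Texas-Red emission was read (Ex 595 nm/Em 615 nm). Final mix contained 7 nM Texas Red, 1.5 uM VDR-LBD and LG19078.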
# [8] = biological target: Glucocorticoid receptor (Homo sapiens) (UniProt P04150); experiment: GR-EFC Redistribution (AID 451; calls by dose curve; note: potency is the fitted concentration of half-maximal effect); conditions: CHO-K1 GR-EFC translocation, beta-gal luminescence, 2 h
# In short: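 Translocation of GR-ED fusion to nuclear EA restores b-gal, read by luminescence after 1 h room-temperature detection. Engineered CHO-K1 biosensor cells, 1,000/well, exposed 2 h at 37 C to titrations up to 46 uM final.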
# [9] = biological target: Mitogen-activated protein kinase 10 (Mus musculus) (UniProt Q61831); experiment: JNK3 AlphaScreen Assay (AID 530);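 note: kinase came from lysate of stimulated human HepG2 cells; signal reports phosphorylation of biotinylated GST-cJun 1-79 at Ser73 with 10 µM ATP; % is set by controls: 0 for no effect and ±100 for the full control effect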
# In short: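 qHTS titrations with 15 min compound pre-incubation before adding ATP (10 uM final). Read-out: AlphaScreen of Ser73-phosphorylated biotin-GST-cJun using HepG2 lysate JNK3 activated by IL-1β and TNFα.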
# [10] = biological target: 3',5'-cyclic-AMP phosphodiesterase 4B (Homo sapiens) (UniProt Q07343); experiment: qHTS Assay for Inhibitors of PDE-IV (AID 607; active = well fitted activation curve with a large enough effect in the main read-out, with a control signal flat, not every such curve was filed as active; note: % of control where 0% means no effect)
# In short: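 Cell-based read-out of cAMP via a modified cyclic nucleotide-gated channel and membrane potential dye (535/590 nm) in HEK293 cells expressing PDE4 endogenously. Compounds tested up to 22.9 uM final; 100 uM RO 20-1724 reference.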
# Glucocorticoid receptor (Homo sapiens), sequence (P04150 whole entry, looked up, the tested form may be a part): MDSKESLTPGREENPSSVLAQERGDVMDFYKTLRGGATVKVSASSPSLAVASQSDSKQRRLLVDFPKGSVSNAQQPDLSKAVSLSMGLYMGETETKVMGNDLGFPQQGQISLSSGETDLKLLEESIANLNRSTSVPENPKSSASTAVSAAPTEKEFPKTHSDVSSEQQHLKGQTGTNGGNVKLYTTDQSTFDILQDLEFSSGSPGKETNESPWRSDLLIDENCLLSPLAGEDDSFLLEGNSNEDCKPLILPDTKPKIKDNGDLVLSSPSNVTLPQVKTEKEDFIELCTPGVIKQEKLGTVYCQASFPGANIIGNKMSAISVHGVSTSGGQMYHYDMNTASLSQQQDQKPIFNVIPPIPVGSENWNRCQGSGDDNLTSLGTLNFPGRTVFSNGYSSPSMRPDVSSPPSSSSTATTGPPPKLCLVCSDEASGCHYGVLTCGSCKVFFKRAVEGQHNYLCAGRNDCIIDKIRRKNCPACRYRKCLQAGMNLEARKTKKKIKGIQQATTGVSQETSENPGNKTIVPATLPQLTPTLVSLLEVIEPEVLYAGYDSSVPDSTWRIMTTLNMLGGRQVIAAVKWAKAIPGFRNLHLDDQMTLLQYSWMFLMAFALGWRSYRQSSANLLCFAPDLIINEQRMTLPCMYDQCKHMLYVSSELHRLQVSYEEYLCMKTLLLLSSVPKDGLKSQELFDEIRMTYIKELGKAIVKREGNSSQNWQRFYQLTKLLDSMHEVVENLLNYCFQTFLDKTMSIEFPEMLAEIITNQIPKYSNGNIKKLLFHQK
# Tumor susceptibility gene 101 protein (Homo sapiens), sequence (Q99816 whole entry, looked up, the tested form may be a part): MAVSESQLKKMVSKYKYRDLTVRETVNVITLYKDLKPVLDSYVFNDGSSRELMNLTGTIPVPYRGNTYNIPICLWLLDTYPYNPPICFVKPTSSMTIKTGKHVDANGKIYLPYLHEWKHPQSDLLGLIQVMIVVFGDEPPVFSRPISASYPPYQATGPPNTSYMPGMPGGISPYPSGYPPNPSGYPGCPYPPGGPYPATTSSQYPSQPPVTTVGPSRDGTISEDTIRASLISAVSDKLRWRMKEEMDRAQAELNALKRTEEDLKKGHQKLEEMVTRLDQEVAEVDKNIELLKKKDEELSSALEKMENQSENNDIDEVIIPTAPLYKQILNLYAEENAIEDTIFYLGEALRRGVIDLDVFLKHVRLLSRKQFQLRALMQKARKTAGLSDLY
# Tyrosyl-DNA phosphodiesterase 1 (Homo sapiens), sequence (Q9NUW8 whole entry, looked up): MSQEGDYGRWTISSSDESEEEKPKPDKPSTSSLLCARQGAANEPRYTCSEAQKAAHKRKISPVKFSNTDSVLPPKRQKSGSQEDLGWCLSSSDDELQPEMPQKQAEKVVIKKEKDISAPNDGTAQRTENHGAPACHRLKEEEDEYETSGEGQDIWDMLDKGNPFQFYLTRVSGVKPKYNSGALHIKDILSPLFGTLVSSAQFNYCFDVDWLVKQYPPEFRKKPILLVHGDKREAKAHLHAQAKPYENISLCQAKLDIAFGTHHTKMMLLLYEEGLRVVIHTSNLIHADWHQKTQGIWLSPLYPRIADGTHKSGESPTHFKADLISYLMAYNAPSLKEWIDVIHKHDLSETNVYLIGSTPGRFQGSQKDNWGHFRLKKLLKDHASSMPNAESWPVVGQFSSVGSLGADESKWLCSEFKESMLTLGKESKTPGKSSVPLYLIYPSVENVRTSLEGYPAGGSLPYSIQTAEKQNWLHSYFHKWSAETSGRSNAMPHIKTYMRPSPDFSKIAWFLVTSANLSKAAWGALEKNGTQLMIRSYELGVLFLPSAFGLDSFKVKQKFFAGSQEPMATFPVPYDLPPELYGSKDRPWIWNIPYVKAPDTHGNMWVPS
# 3',5'-cyclic-AMP phosphodiesterase 4B (Homo sapiens), sequence (Q07343 whole entry, looked up): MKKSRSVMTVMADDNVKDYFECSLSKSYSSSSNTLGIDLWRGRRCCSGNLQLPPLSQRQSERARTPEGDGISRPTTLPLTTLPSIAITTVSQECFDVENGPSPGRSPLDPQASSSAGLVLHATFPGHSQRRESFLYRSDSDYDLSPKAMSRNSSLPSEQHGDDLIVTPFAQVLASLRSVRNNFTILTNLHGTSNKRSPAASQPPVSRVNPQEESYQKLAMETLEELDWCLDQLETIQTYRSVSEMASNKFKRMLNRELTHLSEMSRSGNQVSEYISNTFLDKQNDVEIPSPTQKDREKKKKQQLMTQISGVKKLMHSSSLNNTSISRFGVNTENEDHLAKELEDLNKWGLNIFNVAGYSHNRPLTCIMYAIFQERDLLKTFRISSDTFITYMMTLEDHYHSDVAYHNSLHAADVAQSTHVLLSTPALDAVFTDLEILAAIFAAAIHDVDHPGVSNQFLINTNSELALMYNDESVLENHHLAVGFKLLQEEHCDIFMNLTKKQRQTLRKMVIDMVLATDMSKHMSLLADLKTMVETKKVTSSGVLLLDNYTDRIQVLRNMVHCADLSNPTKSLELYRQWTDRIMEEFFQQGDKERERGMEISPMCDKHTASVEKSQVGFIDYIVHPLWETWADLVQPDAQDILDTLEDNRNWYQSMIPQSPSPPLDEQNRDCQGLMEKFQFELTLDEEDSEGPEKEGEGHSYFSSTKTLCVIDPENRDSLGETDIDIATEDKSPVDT
smiles,measurement,setting,value
Cc1ccccc1C(=O)c1ccc2c(c1)n(C)c(=O)n2C,"activity change, negative = inhibition",[1],4.88%
same,"activity, negative = inhibition",[2],-15.6%
same,Potency,[3],> 20.6 µM
same,activation,[4],-17.8%
O=C1c2ccccc2-c2onc3ccc(NCc4ccco4)c1c23,"activity change, negative = inhibition",[1],-13%
same,"activity, negative = inhibition",[2],-1.03%
same,Potency,[3],> 20.6 µM
same,Potency,[5],7.08 µM (active)
same,Potency,[6],1.63 µM (active)
O=C(CCN1CCc2ccccc2CC1)c1ccc2c(c1)OCCO2,"activity change, negative = inhibition",[1],-22%
same,"activity, negative = inhibition",[2],12.8%
same,Potency,[3],> 20.6 µM
same,Potency,[7],10 µM (active)
C[N+](C)(C)[C@@H](C1=CCCC1=O)c1ccccc1,"activity change, negative = inhibition",[1],3.55% [at 7.69 µM]
same,"activity, negative = inhibition",[2],-12.6% [at 7.69 µM]
same,Potency,[3],> 46 µM
same,Potency,[8],> 9.22 µM
same,"activity change, negative = inhibition",[9],5.46% [at 11.4 µM]
same,Potency,[10],inactive
same,activation,[4],-1.62%
CCc1ccc(-c2cn3nc(C)c(C)nc3n2)cc1,"activity change, negative = inhibition",[1],0.521%
same,"activity, negative = inhibition",[2],11.8%
same,Potency,[3],> 20.6 µM
same,Potency,[4],10 µM (active)
CCCN(CCC)c1nc2ccccc2nc1C(C#N)C(=O)OC(C)COC (centres undefined),"activity change, negative = inhibition",[1],-15.4%
same,"activity, negative = inhibition",[2],-20.4%
same,Potency,[3],> 20.6 µM
same,activation,[4],-6.34%
CC(C)OCCCn1c(=N)c(C(N)=S)cc2c(=O)n3ccccc3nc21,"activity change, negative = inhibition",[1],-4.52%
same,"activity, negative = inhibition",[2],-1.51%
same,Potency,[3],> 20.6 µM
same,activation,[4],13.6%
CCCCCNC(=O)c1c(N)n(/N=C/c2ccco2)c2nc3ccccc3nc12,"activity change, negative = inhibition",[1],20.3%
same,"activity, negative = inhibition",[2],28.5%
same,Potency,[3],> 20.6 µM
same,Potency,[4],7.94 µM (active)
O=C(c1ccc(=O)oc1)N1CCOCC1,"activity change, negative = inhibition",[1],17.3%
same,"activity, negative = inhibition",[2],-0.795%
same,Potency,[3],> 20.6 µM
same,activation,[4],5.28%
CC(C)(C)c1nnc2sc(SCC(=O)c3ccccc3)nn2c1=O,"activity change, negative = inhibition",[1],2.49%
same,Potency,[3],> 20.6 µM
CCOC(=O)c1ccc(N=Cc2nc(-c3ccccc3)oc2OC(C)=O)cc1,"activity change, negative = inhibition",[1],-16.3%
same,Potency,[3],> 20.6 µM
Clc1ccc2nc(N3CCNCC3)nc(-c3ccccc3)c2c1,"activity change, negative = inhibition",[1],28.9%
same,Potency,[3],> 20.6 µM
Fc1ccc2[nH]c3c(N4CCSCC4)ncnc3c2c1,"activity change, negative = inhibition",[1],-16.7%
same,Potency,[3],> 20.6 µM
C=CCOn1c(=O)c(-c2ccc(OC)cc2)[n+]([O-])c2ccccc21,"activity change, negative = inhibition",[1],-22.9%
same,Potency,[3],> 20.6 µM
Cc1ccccc1-c1nn2c(-c3ccccc3)nnc2s1,"activity change, negative = inhibition",[1],-18%
same,Potency,[3],> 20.6 µM
CCOC(=O)NC(Nc1sc2c(c1C(=O)OC)CCN(C)C2)(C(F)(F)F)C(F)(F)F,"activity change, negative = inhibition",[1],12.1%
same,Potency,[3],> 20.6 µM
